Reference: article PMC5540273 (PLoS ONE, 2017)

Legend:
Conditions in all cases: concentration: 1 μM, replicates: in singlicate; n = 1
GRK7 = tested on: GRK7
GSK3A = tested on: GSK3A
GSK3B = tested on: GSK3B
HASPIN = tested on: T1, HASPIN
T1 construct: gene GSG2

HCK = tested on: HCK
HIPK1 = tested on: HIPK1
HIPK2 = tested on: HIPK2
HIPK3 = tested on: HIPK3
HIPK4 = tested on: HIPK4
HPK1 = tested on: HPK1
HUNK = tested on: HUNK
ICK = tested on: ICK
IGF1R = tested on: IGF1R
IKK-alpha = tested on: T2, IKK-alpha
T2 construct: gene CHUK

IKK-beta = tested on: T3, IKK-beta
T3 construct: gene IKBKB

IKK-epsilon = tested on: T4, IKK-epsilon
T4 construct: gene IKBKE

INSRR = tested on: INSRR
INSR = tested on: INSR
IRAK1 = tested on: IRAK1
IRAK3 = tested on: IRAK3
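Note: KINOMEscan kinase panel screen.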

Cc1c(Cn2ccn3c(=O)cc(N4CCOCC4)nc23)cccc1C(F)(F)F [GSK2289044]
%Inh (GRK7): 0%
%Inh (GSK3A): 1%
%Inh (GSK3B): 8%
%Inh (HASPIN): 0%
%Inh (HCK): 0%
%Inh (HIPK1): 0%
%Inh (HIPK2): 0%
%Inh (HIPK3): 24%
%Inh (HIPK4): 0%
%Inh (HPK1): 15%
%Inh (HUNK): 29%
%Inh (ICK): 0%
%Inh (IGF1R): 0%
%Inh (IKK-alpha): 0%
%Inh (IKK-beta): 0%
%Inh (IKK-epsilon): 3%
%Inh (INSRR): 0%
%Inh (INSR): 0%
%Inh (IRAK1): 0%
%Inh (IRAK3): 4%

Cc1ccc(NC(=O)Nc2cccc(Cl)c2)cc1-c1ccc(C(=O)Nc2ccncc2)cc1 [GSK1398468]
%Inh (GRK7): 0%
%Inh (GSK3A): 22%
%Inh (GSK3B): 4%
%Inh (HASPIN): 0%
%Inh (HCK): 0%
%Inh (HIPK1): 0%
%Inh (HIPK2): 0%
%Inh (HIPK3): 3%
%Inh (HIPK4): 0%
%Inh (HPK1): 40%
%Inh (HUNK): 13%
%Inh (ICK): 6%
%Inh (IGF1R): 0%
%Inh (IKK-alpha): 0%
%Inh (IKK-beta): 9%
%Inh (IKK-epsilon): 15%
%Inh (INSRR): 0%
%Inh (INSR): 0%
%Inh (IRAK1): 27%
%Inh (IRAK3): 100%

CN(C)CCN(C)C(=O)c1cc(-c2ccncc2)c(-c2ccc(Cl)c(O)c2)o1.Cl.Cl [SB-710397]
%Inh (GRK7): 0%
%Inh (GSK3A): 0%
%Inh (GSK3B): 14%
%Inh (HASPIN): 53%
%Inh (HCK): 14%
%Inh (HIPK1): 0%
%Inh (HIPK2): 0%
%Inh (HIPK3): 16%
%Inh (HIPK4): 0%
%Inh (HPK1): 46%
%Inh (HUNK): 38%
%Inh (ICK): 10%
%Inh (IGF1R): 7%
%Inh (IKK-alpha): 44%
%Inh (IKK-beta): 35%
%Inh (IKK-epsilon): 34%
%Inh (INSRR): 0%
%Inh (INSR): 0%
%Inh (IRAK1): 56%
%Inh (IRAK3): 0%

COc1ccc(Nc2nccc(-c3cccc(NC(=O)c4cc5cc(F)ccc5[nH]4)c3)n2)cc1 [GSK1229782]
%Inh (GRK7): 0%
%Inh (GSK3A): 31%
%Inh (GSK3B): 0%
%Inh (HASPIN): 39%
%Inh (HCK): 0%
%Inh (HIPK1): 0%
%Inh (HIPK2): 46%
%Inh (HIPK3): 0%
%Inh (HIPK4): 36%
%Inh (HPK1): 65%
%Inh (HUNK): 8%
%Inh (ICK): 0%
%Inh (IGF1R): 17%
%Inh (IKK-alpha): 21%
%Inh (IKK-beta): 13%
%Inh (IKK-epsilon): 0%
%Inh (INSRR): 0%
%Inh (INSR): 0%
%Inh (IRAK1): 25%
%Inh (IRAK3): 42%

Cc1cccc(-c2nc(C)cc(Nc3ccncc3)n2)n1 [GSK257997]
%Inh (GRK7): 0%
%Inh (GSK3A): 27%
%Inh (GSK3B): 17%
%Inh (HASPIN): 31%
%Inh (HCK): 0%
%Inh (HIPK1): 0%
%Inh (HIPK2): 0%
%Inh (HIPK3): 7%
%Inh (HIPK4): 0%
%Inh (HPK1): 34%
%Inh (HUNK): 7%
%Inh (ICK): 0%
%Inh (IGF1R): 5%
%Inh (IKK-alpha): 0%
%Inh (IKK-beta): 13%
%Inh (IKK-epsilon): 12%
%Inh (INSRR): 0%
%Inh (INSR): 3%
%Inh (IRAK1): 0%
%Inh (IRAK3): 0%

CC(C)(C)c1ccc(C(=O)Nc2cn3cc(-c4cccnc4)ccc3n2)cc1
%Inh (GRK7): 24%
%Inh (GSK3A): 16%
%Inh (GSK3B): 5%
%Inh (HASPIN): 0%
%Inh (HCK): 44%
%Inh (HIPK1): 52%
%Inh (HIPK2): 27%
%Inh (HIPK3): 25%
%Inh (HIPK4): 15%
%Inh (HPK1): 11%
%Inh (HUNK): 0%
%Inh (ICK): 0%
%Inh (IGF1R): 0%
%Inh (IKK-alpha): 21%
%Inh (IKK-beta): 27%
%Inh (IKK-epsilon): 11%
%Inh (INSRR): 7%
%Inh (INSR): 0%
%Inh (IRAK1): 41%
%Inh (IRAK3): 30%

CCn1c(-c2cccnc2O)nc2cnccc21 [SB-736715]
%Inh (GRK7): 0%
%Inh (GSK3A): 0%
%Inh (GSK3B): 0%
%Inh (HASPIN): 0%
%Inh (HCK): 0%
%Inh (HIPK1): 11%
%Inh (HIPK2): 0%
%Inh (HIPK3): 0%
%Inh (HIPK4): 0%
%Inh (HPK1): 4%
%Inh (HUNK): 0%
%Inh (ICK): 0%
%Inh (IGF1R): 0%
%Inh (IKK-alpha): 0%
%Inh (IKK-beta): 0%
%Inh (IKK-epsilon): 0%
%Inh (INSRR): 0%
%Inh (INSR): 0%
%Inh (IRAK1): 0%
%Inh (IRAK3): 0%
